The target in test [1] is Cellular tumor antigen p53 (Homo sapiens) (UniProt P04637). Kind of test: Primary qHTS for small molecule compounds that upregulate eGFP-tagged delta133p53alpha (in N-terminal) cells. (AID 2060322). Further: nearly all actives have a fitted effect of over 75% in size. Further: potency means the concentration at half of the fitted maximal effect.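 On activation: cells pre-induced with doxycycline then dosed without doxycycline; 0% = DMSO vehicle and 100% = reference activator.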 Particulars: NCI-H358 eGFP-delta133p53alpha fluorescence, 24 h; activation: stronger effect = higher value. The procedure, abridged:
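NCI-H358 cells pre-induced 24 h with 10 ng/ml doxycycline for eGFP-delta133p53alpha, plated dox-free and exposed 24 h at 37C to titrated compounds. Fixed, Hoechst-stained; gated GFP peak intensity by laser scanning cytometry, normalized to DMSO (0%) and 57.5 uM 5-azacytidine (100%).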
(Quantitative high-throughput screening tests each substance at several concentrations.)

For test [2], the target named is Aldehyde dehydrogenase, mitochondrial (Homo sapiens) (UniProt P05091). Kind of test: qHTS for Inhibitors of the Aldehyde Dehydrogenase Family (ALDH2) Primary screen (AID 2061308).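 Further: plate controls were vehicle for no effect and reference inhibitor for full effect; nearly all actives have a fitted effect of over 55% in size.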 As to conditions: ALDH2 enzyme inhibition qHTS, 1536-well; series mostly up to 56 µM.
The target in test [3] is Retinaldehyde dehydrogenase 3 (Homo sapiens) (UniProt P47895). Kind of test: qHTS for Inhibitors of the Aldehyde Dehydrogenase Family (ALDH1A3) Primary screen (AID 2061315).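 Further: plate controls were DMSO vehicle for no effect and reference inhibitor for full effect.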 Particulars: ALDH inhibition qHTS; series mostly up to 56 µM.

The results in this text go back to PubChem BioAssay (NCATS).

Values joined by “and” are separate entries in the source; they are usually repeats but may differ in a detail not shown here. Identical values can stand only once. Results filed as inconclusive are left out. Values without a mark were called inactive. Active and inactive are the calls of the source. The call rests on the fitted dose curve; in most records, active means well fitted curve in the direction sought with a large enough effect; inconclusive means small, poorly fitted or top-dose-only effect, or another doubt; inactive means no such curve, though single readings can be large; an effect the other way counts as inactive or inconclusive. Numbered stars: 1 amine (or outer) side, 2 acyl side, 3 side chain; on linkers, the order of the positions; unused ones are H or OH. Square brackets hold non-standard residues; d marks the D form. Peptide text beside a SMILES is read from it. X3 = CC(CC(O[*:1])C(=O)[*:2])C(=O)O; NMeV = CN[CH](C(=O)O)C(C)C; NMeA = CN[CH](C)C(=O)O; βAla = NCCC(=O)O

Cellular tumor antigen p53 (Homo sapiens), sequence (P04637 whole entry, looked up): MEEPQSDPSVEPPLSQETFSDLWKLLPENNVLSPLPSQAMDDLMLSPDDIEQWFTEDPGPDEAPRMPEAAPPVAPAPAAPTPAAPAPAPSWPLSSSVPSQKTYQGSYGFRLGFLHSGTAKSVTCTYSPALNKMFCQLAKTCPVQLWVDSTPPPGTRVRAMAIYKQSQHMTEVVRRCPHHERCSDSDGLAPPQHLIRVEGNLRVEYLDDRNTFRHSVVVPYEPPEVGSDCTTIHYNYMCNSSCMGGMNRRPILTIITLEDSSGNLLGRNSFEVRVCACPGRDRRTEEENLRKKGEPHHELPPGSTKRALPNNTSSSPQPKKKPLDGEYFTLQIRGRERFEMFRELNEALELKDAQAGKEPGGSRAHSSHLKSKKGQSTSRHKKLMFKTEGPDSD

As for `COC1CCCC(C)OC(=O)Cc2cc(O)cc(O)c2C(=O)C1` (configuration not stated), in test [1], the Potency was 16.6 µM (active). The Potency entry in test [2] and in test [3] was “inactive” in each case.
Take `O=C1Nc2ccc3ncsc3c2/C1=C/c1cnc[nH]1`: the Potency in test [1] was 2.39 µM (active). The Potency entry in test [2] and in test [3] was “inactive” each time.
For `CCN1C[C@]2(COC)CC[C@H](O)[C@@]34C5C[C@@H]6[C@@H](OC)C[C@@](OC(C)=O)(C5[C@@H]6OC(C)=O)[C@H]([C@H](OC)C23)[C@@H]14` (some centres not stated), the activation in test [1] was 8.04%. Also, the Potency entry in test [2] and in test [3] was “inactive” throughout.
As for `COCC(C(=O)OC1CC2CCC(C1)N2C)c1ccccc1` (configuration not stated), the activation in test [1] is 4.33%. For the same compound, the Potency result in test [2] and in test [3] was “inactive” each time.
Take `N#CC(OC1OC(COC2OC(CO)C(O)C(O)C2O)C(O)C(O)C1O)c1ccccc1` (configuration not stated): the activation in test [1] is 8.4%. Also, the Potency result in test [2] and in test [3] was “inactive” each time.
For the compound `CO[C@H]1C[C@H](O[C@H]2CC[C@@]3(C)C(=CCC4C3CC[C@]3(C)[C@@H](C5=CC(=O)OC5)CC[C@]43O)C2)O[C@@H](C)[C@@H]1O[C@@H]1O[C@H](CO[C@@H]2O[C@H](CO)[C@@H](O)[C@H](O)[C@H]2O)[C@@H](O)[C@H](O)[C@H]1O` (some centres not stated), the activation in test [1] is 0%. Moreover, the Potency result in test [2] and in test [3] was “inactive” in each case.
Consider `C[C@]12CC[C@H]3[C@@H](CCC4=C/C(=N/OCC(=O)O)CC[C@@]43C)[C@@H]1CC[C@@H]2O`, for which the activation in test [1] is 13.7%. Also, the Potency entry in test [2] and in test [3] was “inactive” each time.
Take `CC1=CC(=O)[C@@H](O)[C@@]2(C)C1C[C@H]1OC(=O)[C@H](O)[C@@]3(O)[C@@H](C)[C@@H](O)[C@H](O)C2[C@@]13C` (some centres not stated): the Potency in test [1] was 14.8 µM (active). Besides, the Potency result in test [2] and in test [3] was “inactive” in each case.
Turning to `COC(=O)[C@@]12C(=O)C(C)C(=O)[C@]1(C)C(C)=C[C@H]1[C@]3(C=O)CC[C@H](OC(C)=O)C(C)(C)[C@H]3CC[C@@]12C` (some centres not stated), the activation in test [1] was 19.1%. Besides, the Potency result in test [2] and in test [3] was “inactive” throughout.
As to `CC[C@H]1C[C@@H]2CC[C@@H](O2)[C@@H](C)C(=O)O[C@H](CC)C[C@H]2CC[C@H](O2)[C@H](C)C(=O)O[C@@H](C)C[C@@H]2CC[C@@H](O2)[C@@H](C)C(=O)O[C@H](CC)C[C@H]2CC[C@H](O2)[C@H](C)C(=O)O1`, in test [1], the activation is -0.893%. Also, the Potency entry in test [2] and in test [3] was “inactive” throughout.
For the compound `COC1=CC(=O)O[C@@H](CCc2ccccc2)C1`, the activation in test [1] is -13.4%. Further, the Potency entry in test [2] and in test [3] was “inactive” in each case.
For `CCC1CN2CCc3cc(OC)c(OC)cc3C2CC1CC1=NCCc2cc(O)c(OC)cc21` (configuration not stated), the activation in test [1] is 23.2%. Moreover, the Potency result in test [2] and in test [3] was “inactive” each time.
Consider `C=C(C)C(=O)O[C@H]1[C@@H]2[C@H](C)C(=O)O[C@@H]2C[C@@H](C)[C@@H]2C=CC(=O)[C@]21C`, for which the Potency in test [1] was 13.2 µM (active). For the same compound, the Potency entry in test [2] and in test [3] was “inactive” in each case.
For `CCC(C)C1NC(=O)C2CCCN2C(=O)C(CC(C)C(=O)O)OC(=O)CCNC(=O)C(C)N(C)C(=O)C(C(C)C)N(C)C1=O` (configuration not stated) (cyclo([X3]PI[NMeV][NMeA][βAla]); configuration not given here), the activation in test [1] is -10.7%. The Potency entry in test [2] and in test [3] was “inactive” throughout.
With `C[C@H]1CCC[C@H](O)CCC/C=C/c2cc(O)cc(O)c2C(=O)O1`, the activation in test [1] was -13%. Further, the Potency result in test [2] and in test [3] was “inactive” in each case.
Take `CC1=CC(=O)[C@@H](O)[C@]2(C)C3[C@@H](O)[C@@H]4OC(=O)[C@@H]([C@H]4C)[C@]3(C)C(=O)C[C@@H]12` (some centres not stated): the Potency in test [1] was 16.6 µM (active). For the same compound, the Potency result in test [2] and in test [3] was “inactive” each time.
Regarding `CC1CCCCCC(=O)c2c(O)cc(O)cc2CC(=O)O1` (configuration not stated), the activation in test [1] was -18.3%. The Potency result in test [2] and in test [3] was “inactive” each time.
For the compound `COC(=O)C1(C)CCC(O)C2(C)c3cc(O)c(C(C)C)cc3C(O)C(OC(C)=O)C12` (configuration not stated), the activation in test [1] is -2.68%. For the same compound, the Potency result in test [2] and in test [3] was “inactive” throughout.
For `C[C@]12CC[C@H](O)C[C@@H]1CC[C@@H]1[C@@H]2CC[C@]2(C)[C@@H](C3=CC(=O)OC3)CC[C@]12O`, the activation in test [1] is 7.63%. Also, the Potency entry in test [2] and in test [3] was “inactive” throughout.
As for `CC1=CC2/C=C(\C)CCC(O)C(O)C(O)CC(=O)C23C(=O)NC(CC(C)C)C3C1C` (configuration not stated), the activation in test [1] is -32.8%. The Potency entry in test [2] and in test [3] was “inactive” in each case.
As for `CCCOC(=O)Cc1ccc(OCC(=O)N(CC)CC)c(OC)c1`, the activation in test [1] was 4.33%. Also, the Potency entry in test [2] and in test [3] was “inactive” each time.
In the case of `C[C@H]1O[C@@H](n2cnc3c(N)ncnc32)C[C@@H]1O`, in test [1], the activation was 15%. For the same compound, the Potency entry in test [2] and in test [3] was “inactive” each time.
Take `CCCC[N+]1(C)[C@@H]2CC(OC(=O)[C@H](CO)c3ccccc3)C[C@H]1[C@@H]1O[C@@H]12` (some centres not stated): the activation in test [1] was -28.8% and -9.82%. The Potency result in test [2] and in test [3] was “inactive” throughout.
Take `Clc1ccc([C@]23CNC[C@H]2C3)cc1Cl`: in test [1], the activation is -21.7%. Further, the Potency result in test [2] and in test [3] was “inactive” each time.
